# UHRF1 binding: UHRF1 methylated DNA binding inhibitors, primary screen, counter-screen for MBD2 inhibitor project, biochemical, TR-FRET, human UHRF1, single concentration; AID 687016, 2013; hit rate 0.75% among 370,000; inhibition, % at 4.4 µM; UHRF1 binding to methylated oligo; E3 ubiquitin-protein ligase UHRF1 (Homo sapiens), Q96T88; in the data active = inhibition above about 21%;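 note: UHRF1 SRA domain binding a hemimethylated CpG hairpin DNA probe; 0% = median of test compound wells and 100% = reference inhibitor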
# PLCg1 inh: PLC-gamma1 enzyme inhibitors, primary screen, biochemical, fluorescence, purified enzyme | AID 720700, 2013 | hit rate 0.84% among 370,000 | inhibition, % at 12.2 µM | fluorogenic substrate
# PLC-beta3 inh: human PLC-beta3 inhibitors, primary screen, biochemical, fluorescence. hit rate 0.18% among 370,000. inhibition, % at 12.2 µM. Purified PLC-beta3, fluorogenic substrate. 1-phosphatidylinositol 4,5-bisphosphate phosphodiesterase beta-3 (Homo sapiens), Q01970. AID 720704, 2013; in the data active = inhibition above about 11%;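 note: 0% = median of compound wells on plate and 100% = full blocker control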
# MBD2 DNA inh: inhibitors of MBD2 binding to methylated DNA, primary screen, biochemical, TR-FRET, DNA-binding domain, human; Methyl-CpG-binding domain protein 2 (Homo sapiens), Q9UBB5; MBD2 binding to methylated oligonucleotide; inhibition, % at 4.4 µM; hit rate 0.31% among 370,000; AID 686964, 2013; in the data active = inhibition above about 13%
# LEDGF integ inh: blockers of LEDGF/p75-dependent integrase strand transfer – biochemical, TR-FRET, high throughput, primary screen; inhibition, % at 3.7 µM; hit rate 0.64% among 370,000; AID 743269, 2014; HIV-1 integrase (with human LEDGF/p75); TR-FRET IN-LEDGF/p75 DNA integration, Eu/Cy5;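 active = inhibition above the screen-wide mean plus 3 SD, cut at about 13% in these data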;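 note: signal is the Cy5 over europium emission ratio at 671 and 618 nm; 0% = plate median of compound wells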
# PLCg1 ctr: PLC-gamma1 enzyme inhibitors, counter-screen for PLC-beta3 inhibitor project, biochemical, fluorescence. shares compounds with PLCg1 inh. purified PLC-gamma1, fluorogenic substrate. inhibition, % at 12.3 µM. hit rate 3.1% among 3,300. AID 743258, 2014
# PLCb3 confirm: PLC-beta3 inhibitor confirmation, biochemical, fluorescence, purified enzyme. shares compounds with PLCg1 inh. fluorogenic substrate fluorescence. inhibition, % at 12.3 µM. hit rate 1% among 3,300; in the data active = inhibition above about 11%
# An asterisk follows results filed as active; · = no result given. Rows were chosen to be rich in hits. Some 2.4% of all compounds tested hit in one or more screens of this group. Cut-off read from the data, not from the text of the source, unless noted: active = inhibition above about 9.5%; inactive = the rest.
SMILES,UHRF1 binding,PLCg1 inh,PLC-beta3 inh,MBD2 DNA inh,LEDGF integ inh,PLCg1 ctr,PLCb3 confirm
CC(=O)N[C@@H]1C[C@@H]2O[C@H](CO)CC[C@@H]2O[C@@H]1CCc1ccc(-c2ccc(F)cc2)cc1,5,3,-5,-2,-3,·,·
Cc1ccc(C)c(NC(=O)CN2C(=O)CCSc3ccccc32)c1,0,2,2,1,-1,·,·
O=C(/C=C/c1ccc(Cl)cc1)NC1CC2CCC1C2 (stereo not drawn),1,2,3,3,1,·,·
O=C(CSc1nnc(-c2ccccc2)n1-c1ccc(Cl)cc1)Nc1ccc(OCc2ccccc2)cc1,0,0,1,-2,1,·,·
O=C(CCSc1ccccc1Cl)Nc1cccc([N+](=O)[O-])c1,5,11*,9,4,4,6,6
Cc1ccc(NC(=O)/C(C#N)=C/c2cc(C)n(-c3ccc(N4CCOCC4)c([N+](=O)[O-])c3)c2C)c(C)c1,0,0,-2,-4,-2,·,·
COc1ccc(Cl)cc1C(=O)NCc1ccco1,3,13*,-5,4,9,-5,-1
Cc1cc(C)n2nc(SCC(=O)N3CCC(C(=O)O)CC3)nc2n1,3,9,11*,3,5,3,2
CCCCCCCCCC(=O)N/N=C/c1ccc(C)s1,-3,10*,4,-8,1,-8,-7
COC(=O)C(C)N(C(=O)c1cccc(Cl)c1)c1c(C)cccc1C (stereo not drawn),0,2,2,0,0,·,·
NC(=O)C1CNc2ccccc2O1 (stereo not drawn),6,11*,7,-2,2,-3,-3
O=C1NC[C@H](Cc2ccccc2)N(C[C@H]2CCCN2C[C@H](Cc2ccccc2)N2C[C@H](Cc3ccccc3)N(CC3CCCCC3)C(=O)C2=O)C1=O,0,14*,0,1,6,-5,-3
Cc1ccc(Cn2cc(CN3[C@@H](Cc4ccccc4)COc4cc(Br)ccc4S3(=O)=O)nn2)cc1,-2,-1,-3,-3,-2,·,·
CN1C(=O)c2cc(NS(=O)(=O)c3ccc(F)cc3)ccc2OC[C@H]2O[C@@H](CC(=O)NCC(F)(F)F)CC[C@@H]21,5,12*,7,9,4,13*,17*
Cc1cccc(NC(=S)N2CCC(N(C)CC3CCCO3)CC2)c1 (stereo not drawn),2,9.7*,0,-4,2,-2,1
Cc1ccc(Cc2c(-c3ccc(Cl)cc3)nc3c(C)cc(Br)cn23)cc1,4,1,1,-4,6,·,·
O=C(Nc1ccc(S(=O)(=O)N2CCOCC2)cc1)c1ccc(F)cc1,-1,-1,-1,-2,-4,·,·
Oc1c(N=NC(=S)Nc2ccccc2F)c2ccccc2n1Cc1ccc(F)cc1,3,10*,10,-3,0,-2,-4
Cc1ccc(SCC(=O)N2CCC(C(N)=O)CC2)cc1,-3,-3,-7,-6,-4,·,·
CNC(=O)C1CC(=O)N/C(=N/N=C(\C)c2cccs2)S1 (stereo not drawn),2,7,11*,-10,3,-1,0
COc1cc(C(=S)N2CCOCC2)ccc1OC(=O)c1ccc(Br)cc1,-1,4,-3,2,-2,·,·
O=C(O)CCSc1nnc(COc2ccc([N+](=O)[O-])cc2)n1-c1ccccc1,3,11*,-3,4,5,0,2
O=C(CSc1nc2ccccc2c(=O)n1-c1ccc(Cl)c(Cl)c1)Nc1ccc2c(c1)CCC2,1,11*,4,-1,4,-7,-4
CC(C)N1CCCCC(NC(=O)c2cccc(F)c2)C1=O (stereo not drawn),-1,1,3,-5,0,·,·
COc1ccc(CN2CCN(c3ccccn3)CC2)c(OC)c1,2,10*,3,0,3,-8,0
SMILES,UHRF1 binding,PLCg1 inh,PLC-beta3 inh,MBD2 DNA inh,LEDGF integ inh,PLCg1 ctr,PLCb3 confirm
CSCCC(NS(=O)(=O)c1ccc(Cl)cc1)C(=O)OCC(=O)N(C(C)C)C(C)C (stereo not drawn),0,0,3,-1,0,·,·
COc1cccc(CN(C)C(=O)COc2cccc3c2OC(C)(C)C3)c1OC,-1,13*,13*,-6,6,-5,-4
COc1cccc(NC(=O)C(Sc2nnc(-c3ccncc3)n2-c2ccc(Cl)cc2)c2ccccc2)c1 (stereo not drawn),2,11*,4,0,2,0,-1
Cc1ccsc1S(=O)(=O)n1c(CN2CCOCC2)nc2ccccc21,-3,0,1,1,-4,·,·
Cc1ccc(C)c(S(=O)(=O)N2CCC(c3nc4c(nnn4Cc4ccc(F)cc4)c(=O)[nH]3)CC2)c1,0,7,-2,0,3,·,·
Cc1ccc2nc(NC(=O)C3CCN(S(=O)(=O)c4cnc[nH]4)CC3)sc2c1,-1,9.6*,6,-7,6,-9,0
Cc1ccc2nsnc2c1S(=O)(=O)N1CCN(CCc2ccccc2)CC1,-1,14*,6,-2,2,-1,-1
Cc1c(NC(=O)C(C)OC(=O)COc2cccc3c2OC(C)(C)C3)c(=O)n(-c2ccccc2)n1C (stereo not drawn),0,4,11*,-9,1,-5,-6
Cc1ccc(Nc2nc(=O)c3cccnc3s2)cc1,8,11*,2,4,5,-6,-3
CCC(=O)c1ccc(OCc2ccccc2)c(OC)c1,2,1,1,-4,-1,·,·
CC(C)CCN(C)C1CCN(C(=O)NCc2ccccc2)CC1,1,5,5,-7,3,·,·
CCOC(=O)c1c(NC(=O)C2CCCN(S(=O)(=O)c3ccc(C)cc3)C2)sc2c1CCCC2 (stereo not drawn),1,15*,1,1,-1,-6,-2
CCC1CCCCN1C(=O)CSc1nc2ncccc2[nH]1 (stereo not drawn),5,11*,-7,2,-2,-4,-3

# Screening results (PubChem)
